Test systems include DU-145 prostate; K-562 leukemia; MALME-3M melanoma; MDA-MB-231 breast; RXF 393 renal; SF-268 CNS; SF-295 CNS; SF-539 CNS; UACC-257 melanoma; M14 melanoma; HCT-15 colon; HT29 colon; SNB-75 CNS; SNB-19 CNS; U251 CNS; PC-3 prostate; SK-MEL-5 melanoma; UACC-62 melanoma; LOX IMVI melanoma; SK-MEL-28 melanoma.
Assay in all cases: NCI-60 one-dose screen, 48 h (100 = growth as untreated, 0 = no growth, -100 = all killed)
Holding throughout (conditions): 10 µM unless noted

The panel holds about 83,000 compounds, 20% with a hit somewhere; the sample as a whole holds those more often.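 Each cell line was grown in a 96-well plate and treated with one concentration of compound for 48 hours. Values below 10 were considered active.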 A number with no mark means an inactive call. Active and inactive are the calls of the source.

On to `C=CC(=O)NC(=O)Nc1ccccc1Cl`, for which the growth in the test with DU-145 prostate was 48.4%; in the test with K-562 leukemia, 41.2%; with MALME-3M melanoma, 83%; with MDA-MB-231 breast, 72.4%; in the test with RXF 393 renal it was 88.7%; with SF-268 CNS, 96.7%. The growth was 101% with SF-295 CNS; 72.3% in the test with SF-539 CNS; 71.9% with UACC-257 melanoma; 70% with M14 melanoma; 67.9% with HCT-15 colon; 70.2% with HT29 colon. In addition, the growth with SNB-75 CNS is 83.8%; with SNB-19 CNS it was 72.5%; with U251 CNS it was 81.7%; in the test with PC-3 prostate it was 78.2%; in the test with SK-MEL-5 melanoma, 96.6%; in the test with UACC-62 melanoma, 93.4%. Moreover, the results for the growth in the test on LOX IMVI melanoma and in the test with SK-MEL-28 melanoma were 86.1% and 109%, respectively.
`CN(C)c1ccc(/C=c2\s/c(=C\C(=O)C(C)(C)C)[nH]c2=O)cc1`: the growth in the test with DU-145 prostate is 93.1%; with K-562 leukemia, 111%; in the test with MALME-3M melanoma, 93.6%; in the test with MDA-MB-231 breast, 118%; in the test on RXF 393 renal, 122%; in the test with SF-268 CNS it was 93.5%. In addition, the growth was 94.9% in the test with SF-295 CNS; 96.6% with SF-539 CNS; 96.1% in the test with UACC-257 melanoma; 101% in the test on M14 melanoma; 95.5% with HCT-15 colon; 91% with HT29 colon. The growth with SNB-75 CNS was 94.3%; in the test on SNB-19 CNS, 97.5%; in the test on U251 CNS, 94.1%; with PC-3 prostate it was 85.2%; in the test on SK-MEL-5 melanoma, 101%; with UACC-62 melanoma, 95.3%. Besides, the growth in the test on LOX IMVI melanoma was 87.1%; with SK-MEL-28 melanoma, 104%.
Consider `c1ccc(OCC[P+](c2ccccc2)(c2ccccc2)c2ccccc2)cc1`, for which the growth is 36.4% in the test with DU-145 prostate; 17.5% with K-562 leukemia; 15.5% in the test on MALME-3M melanoma; 43.6% in the test on MDA-MB-231 breast; 51% with RXF 393 renal; 20.9% in the test with SF-268 CNS. Also, the growth in the test with SF-295 CNS was 21.2%; in the test on SF-539 CNS, 32%; in the test on UACC-257 melanoma, -4.91% (active); with M14 melanoma it was 32.6%; in the test on HCT-15 colon it was 78%; in the test on HT29 colon, 13%. Further, the growth with SNB-75 CNS was 16.5%; with SNB-19 CNS, 21.5%; in the test on U251 CNS, 14.8%; with PC-3 prostate, 11.8%; in the test with SK-MEL-5 melanoma, -40.1% (active); in the test with UACC-62 melanoma, 8.25% (active). The results for the growth in the test with LOX IMVI melanoma and with SK-MEL-28 melanoma were 2.69% (active) and 26.1%, respectively.
Regarding `COc1ccc(/C(Cl)=N/N=C(\Cl)c2cc(OC)c(OC)c(OC)c2)cc1OC(C)=O`, the growth is 95.3% in the test with DU-145 prostate; 97.3% with K-562 leukemia; 93.6% in the test on MALME-3M melanoma; 97.8% in the test on MDA-MB-231 breast; 101% in the test with RXF 393 renal; 95.3% in the test with SF-268 CNS. Also, the growth with SF-295 CNS is 102%; with SF-539 CNS, 93.3%; in the test on UACC-257 melanoma, 84.6%; with M14 melanoma it was 107%; with HCT-15 colon, 100%; in the test with HT29 colon it was 79.2%. In addition, the growth with SNB-75 CNS was 78.7%; in the test on SNB-19 CNS it was 92.3%; in the test on U251 CNS it was 89.6%; in the test with PC-3 prostate, 74.8%; with SK-MEL-5 melanoma it was 94.8%; with UACC-62 melanoma it was 93.9%. Also, the growth with LOX IMVI melanoma is 96.7%; with SK-MEL-28 melanoma, 110%.
With `COc1ccc2c(c1)OC(N)=C(C#N)C2c1ccc(F)cc1` (stereo not given), the growth in the test on DU-145 prostate is 36.8%; with K-562 leukemia, 12%; with MALME-3M melanoma it was 61.6%; in the test on MDA-MB-231 breast it was 56.7%; in the test on RXF 393 renal, 16.1%; in the test with SF-268 CNS, 47.1%. Also, the growth is 23.4% with SF-295 CNS; 19.2% in the test with SF-539 CNS; 51.7% in the test on UACC-257 melanoma; 14.1% in the test on M14 melanoma; 21.9% in the test with HCT-15 colon; 5.87% (active) in the test on HT29 colon. The growth is 8.49% (active) in the test on SNB-75 CNS; 30.1% with SNB-19 CNS; 31.3% in the test with U251 CNS; 27.9% with PC-3 prostate; 22.6% in the test on SK-MEL-5 melanoma; 29.7% in the test on UACC-62 melanoma. The growth in the test on LOX IMVI melanoma was 39.1%; with SK-MEL-28 melanoma it was 65%.
Consider `O=S(=O)(CCN1CCOCC1)Nc1cc(-c2ccc3ncnc(Nc4ccc(F)c(Cl)c4)c3c2)cnc1Cl`, for which the growth in the test with DU-145 prostate is 15.6%; in the test on K-562 leukemia it was 42.3%; in the test on MALME-3M melanoma it was -23.1% (active); in the test with MDA-MB-231 breast, -1.28% (active); with RXF 393 renal, -19% (active); with SF-268 CNS it was 16.8%. Further, the growth is 2.93% (active) in the test with SF-295 CNS; -34.5% (active) in the test with SF-539 CNS; -3.1% (active) in the test on UACC-257 melanoma; 14.5% in the test on M14 melanoma; 16.2% in the test with HCT-15 colon; 14.6% in the test with HT29 colon. The growth is -20.7% (active) in the test on SNB-75 CNS; 5.93% (active) with SNB-19 CNS; 13.5% with U251 CNS; 13.4% in the test on PC-3 prostate; -5.68% (active) in the test on SK-MEL-5 melanoma; -16.4% (active) in the test on UACC-62 melanoma. In addition, the growth in the test on LOX IMVI melanoma is 4.23% (active); in the test on SK-MEL-28 melanoma, 2.15% (active).
`CN1C(=O)C2(NN=C(c3cccc4ccccc34)S2)c2ccccc21` (stereo not given): the growth is 50.3% in the test on DU-145 prostate; 11.8% with K-562 leukemia; 63.5% in the test with MALME-3M melanoma; 46% with MDA-MB-231 breast; 79% in the test on RXF 393 renal; 37.6% with SF-268 CNS. In addition, the growth in the test on SF-295 CNS was 29.7%; with SF-539 CNS, 49.1%; in the test on UACC-257 melanoma, 50.6%; in the test with M14 melanoma it was 17.3%; in the test on HCT-15 colon, 28.3%; in the test with HT29 colon, 50.8%. Further, the growth was 73.4% in the test on SNB-75 CNS; 33.7% in the test on SNB-19 CNS; 9.26% (active) in the test with U251 CNS; 19.7% with PC-3 prostate; 41.8% with SK-MEL-5 melanoma; 17.2% in the test with UACC-62 melanoma. The growth is 31.3% with LOX IMVI melanoma and 32.4% in the test with SK-MEL-28 melanoma.
Regarding `CCN1CCN(Cc2ccc(NC(=O)Nc3cccc(-n4ccc5c(NC(=O)c6ccccc6)nccc54)c3)cc2C(F)(F)F)CC1`, the growth was 88.8% in the test with DU-145 prostate; 49.3% in the test on K-562 leukemia; 64% with MALME-3M melanoma; 82% in the test on MDA-MB-231 breast; 79.5% in the test on RXF 393 renal; 85.3% with SF-268 CNS. Further, the growth is 55.7% with SF-295 CNS; 81.1% with SF-539 CNS; 73.9% with UACC-257 melanoma; 76% in the test with M14 melanoma; 77% in the test with HCT-15 colon; 75.1% with HT29 colon. Moreover, the growth with SNB-75 CNS was 80.2%; in the test on SNB-19 CNS it was 89.8%; in the test on U251 CNS, 76.3%; in the test with PC-3 prostate, 66.4%; with SK-MEL-5 melanoma, 43.1%; in the test with UACC-62 melanoma, 68%. The growth is 85% in the test on LOX IMVI melanoma and 82.8% in the test with SK-MEL-28 melanoma.

(Values after PubChem BioAssay (NCI).)
